NPC1 prom act: activates the NPC1 promoter; Potency, µM (doses to about 9.22 µM), for the others: at the top dose activation, usual class: activators; 320,000 compounds, 2.4% hits; AID 485313; Huh7 NPC1 promoter luciferase reporter, 24 h; further: % of control where 0% means no effect; nearly all actives have a fitted effect of over 60% in size
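Cells: Huh7 expressing luciferase under the NPC1 promoter, 1500/well. Seeded 2 h, compound added, incubated 24 h at 37 °C. Luciferase reagent, 10 min ambient, then luminescence.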
ELG1 genotox: inducers of genotoxicity in HEK293T ELG1-luciferase cells; Potency, µM (titrated, usually from 46 µM), inactives show at the top dose activity change, positive = activation, actives largely listed as activators; 330,000 compounds, 1.3% hits; HEK293T ELG1-luciferase reporter, luminescence, 16 h; further: % of control where 0% means no effect; nearly all actives have a fitted effect of over 60% in size
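HEK293T cells expressing luciferase-tagged ELG1 were exposed to compound or DMSO vehicle for 16 hr at 37 °C and 5% CO2. Luciferase activity was then measured with ONE-Glo after 30 min at room temperature.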
SMN2 splice enh: enhancers of SMN2 splice variant expression; AID 1458; 210,000 compounds, 2.8% hits; HEK293 SMN2-luciferase splicing reporter, luminescence, 30-36 h; Potency, µM (titrated, usually from 46.1 µM), for the others: top-dose activity change, positive = activation, usual class: activators; further: % of control where 0% means no effect; nearly all actives have a fitted effect of over 55% in size
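qHTS luciferase splicing reporter: luminescence rises when SMN2 exon 7 is included in transfected HEK293 cells. Compound exposure lasted 30-36 h at 37C, with 4.5 mM final sodium butyrate as control, followed by a ONE-Glo read.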
Rab9 prom act: Rab9 promoter activation; Huh7 Rab9 promoter-luciferase reporter, luminescence, 24 h; Potency, µM (top dose mostly 9.22 µM), for the others: at the highest dose activation, negative = inhibition, hits mostly activators; 320,000 compounds, 2.8% hits; AID 485297; further: % of control where 0% means no effect; nearly all actives have a fitted effect of over 60% in size
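Huh7 cells stably carrying a Rab9 promoter-luciferase reporter, 1500 cells per well in OP-MEM I with 10% FBS, treated with compound 24 hours at 37C. Luciferase activity read by luminescence after 10 minutes with Amplite reagent.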
FLuc counter: inhibits or activates purified firefly luciferase, miR-21 counter-screen. AID 588342. P08659. 360,000 compounds, 6.9% hits. purified FLuc, Km substrates, luminescence inhibition. Potency, µM (doses to about 57.5 µM), without a hit: at the highest dose activity change, negative = inhibition, hits mostly inhibitors;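 further: plate controls were vehicle for no effect and reference inhibitor for full effect; nearly all actives have a fitted effect of over 55% in size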
Target sequence (P08659 whole entry, looked up): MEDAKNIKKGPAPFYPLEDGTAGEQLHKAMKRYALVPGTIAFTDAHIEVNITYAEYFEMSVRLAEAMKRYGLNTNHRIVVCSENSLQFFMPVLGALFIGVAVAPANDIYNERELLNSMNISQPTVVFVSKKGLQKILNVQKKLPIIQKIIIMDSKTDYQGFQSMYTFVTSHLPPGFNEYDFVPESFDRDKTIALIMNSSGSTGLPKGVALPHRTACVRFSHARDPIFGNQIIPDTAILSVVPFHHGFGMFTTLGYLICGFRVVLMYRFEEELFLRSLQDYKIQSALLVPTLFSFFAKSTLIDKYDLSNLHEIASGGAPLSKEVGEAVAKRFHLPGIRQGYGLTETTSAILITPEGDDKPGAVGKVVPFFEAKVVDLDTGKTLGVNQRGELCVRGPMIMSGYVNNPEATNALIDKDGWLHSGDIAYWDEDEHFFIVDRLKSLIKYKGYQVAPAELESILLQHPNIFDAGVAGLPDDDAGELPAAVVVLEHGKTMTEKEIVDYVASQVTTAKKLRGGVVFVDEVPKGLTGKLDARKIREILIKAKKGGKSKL
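Purified P. pyralis luciferase (10nM final) with 10uM D-luciferin and 10uM ATP (Km levels) in 50mM Tris acetate pH 7.5, 10mM Mg acetate, 0.01% Tween-20, 0.05% BSA; qHTS 6-point titration, ~60 µM downward; luminescence read.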
* = called active by the depositor; ? = inconclusive; · = not tested or not shown; ! = not active in a repeat; [ ] = another dose, or the depositor's remark. Most compounds without a hit are left out; they make up all but 7.4% or so of the library. The call rests on the fitted dose curve; in most records, active means well fitted curve in the direction sought with a large enough effect; inconclusive means small, poorly fitted or top-dose-only effect, or another doubt; inactive means no such curve, though single readings can be large; an effect the other way counts as inactive or inconclusive. Potency means the concentration at half of the fitted maximal effect.

SMILES	NPC1 prom act	ELG1 genotox	SMN2 splice enh	Rab9 prom act	FLuc counter
COC(=O)Cn1c(SCc2ccccc2)nc2ccccc21	21.7%	?	12.5%	11.7%	15.1µM*
COC(=O)c1ccc(C(NC(=O)OCc2ccccc2)/C(=C/[C@@H](C)C(=O)NCc2ccncc2)c2cccnc2)cc1 (stereo partly drawn)	·	·	4.4%	·	·
O=C(Nc1ccccc1F)N1CCc2ccccc2C1	1.26µM*	18.3µM*	·	2.82µM*	15.1µM*
CC(=O)c1cccc(OCC(O)CN2CCN(C(=O)c3ccco3)CC2)c1 (stereo not drawn)	1.2%	-0.4%	·	0.9%	2.9%
CCC(=O)Nc1ccc2c(c1)nc1n2CCN(CCOC)C1	4.9%	0.3%	·	3.6%	0.2%
Cc1ccc2nc(Nc3ncc4c(n3)CCCC4=O)nc(C)c2c1	-1.7%	0.5%	5.7%	5.0%	-0.8%
O=C(NCc1cccc(Cl)c1)c1ccc2c(c1)OCCO2	19.4%	10.8%	·	24.3%	?
COc1ccc(NC(=S)N2CCC(NC(=O)c3ccco3)CC2)cc1	-2.4%	3.1%	·	-0.4%	0.6%
COc1cc(NS(=O)(=O)c2cc(Br)cc3c2N(C(=O)C2CC2)CC3)cc(OC)c1	·	·	·	·	-1.0%
COC(=O)c1c(NC(=O)c2ccc(C)o2)sc2c1CCCCC2	3.55µM*	10.3µM*	14.1µM*	3.55µM*	12µM*
CCCSc1nnc(NC(=O)Nc2ccccc2)s1	?	2.6%	26.1%	?	?
CC(=O)N/C(=C\c1ccccc1)C(=O)OCc1cccc(S(=O)(=O)N(C)C)c1	-9.8%	1.7%	·	-0.4%	-2.0%
Cc1c(C(=O)Nc2ccc(Br)cc2)cnn1C	?	?	12.6µM*	?	13.5µM*
COc1ccccc1N(CC(=O)N1CCN(c2ccccc2)CC1)S(=O)(=O)c1ccc(C)cc1	-2.6%	-9.2%	·	-0.4%	-0.1%
NC(=O)C1CCN(C(=S)c2ccc(-c3ccc(Br)cc3)o2)CC1	?	10.3µM*!	8.91µM*	?	?
Cc1ccc(NC(=O)c2sc(N)nc2C)cc1	2.51µM*	20.6µM*	·	2.24µM*	21.3µM*
COc1ccc2c(CCNC(=O)Nc3ccccc3)c[nH]c2c1	-10.3%	-1.4%	·	4.2%	0.1%
CC(=O)Nc1ccc(NC(=O)CSc2nnc(NC(=O)c3ccco3)s2)cc1	8.4%	6.0%	·	15.7%	16.9µM*
CCC1CCCCN1C(=O)c1ccc([N+](=O)[O-])o1 (stereo not drawn)	1.2%	-9.8%	·	17.8%	0.3%
COc1ccc(CC(=O)N2CCc3cc(OC)c(OC)cc3C2COc2ccc(F)cc2)cc1 (stereo not drawn)	·	·	·	·	-11.1%
CC1Sc2ccc(C(=O)OCc3ccccc3Cl)cc2NC1=O (stereo not drawn)	2.24µM*	?	·	1µM*	2.13µM*
c1cc(-c2cccs2)nc(-c2cccs2)c1	7.7%	10.5%	20.4%	4.3%	15.1µM*
COc1ccc(C(=O)COC(=O)c2cccc(NC(=O)c3ccc(OC)c(OC)c3)c2)cc1	·	·	-1.7%	·	0.601µM*
CC1(O)C(=O)C=C2C=C(c3ccc(C#N)cc3)OC=C2C1=O (stereo not drawn)	·	·	6.0%	·	·
COc1cccc(CNC(=O)c2ccc3nc(N4CCCCC4)sc3c2)c1OC	·	·	9.7%	·	?
SMILES	NPC1 prom act	ELG1 genotox	SMN2 splice enh	Rab9 prom act	FLuc counter
CCS(=O)(=O)c1cccc(C(=O)Nc2ccc(-c3nc4ccccc4s3)c(O)c2)c1	·	·	·	·	5.5%
COc1ccc(OC)c(NC(=O)c2csnn2)c1	·	·	·	·	0.4%
O=C1/C(=C/c2ccc(F)cc2)CCC1C1CCCC1 (stereo not drawn)	?	?	9.9%	26.5%	0.675µM*
Cc1nc2c(ccc3nc(NC(=O)Cc4ccccc4)sc32)s1	25.3%	18.2%	?	?	23.9µM*
CC1(C)CC(=O)c2c(O)cc(OCC(=O)N3CCN(c4ccccc4)CC3)cc2O1	0.4%	-5.5%	·	0.2%	15.1µM*
O=C(c1ccccc1)c1ccc2nc(-c3ccco3)c(-c3ccco3)nc2c1	24.4%	11.5%	7.2%	?	5.36µM*
c1ccc(-c2nnc(CSc3nncs3)o2)cc1	27.9%	23.1µM*	?	25.2%	?
CC(=O)Nc1ccc(Nc2ncnc3c2cnn3-c2cccc(C)c2)cc1	2.82µM*	10.3%	?	3.16µM*	-15.4%
O=C(CSc1ccccn1)Nc1ccc(NC(=O)CSc2ccccn2)cc1	-5.2%	1.5%	-1.5%	0.1%	-9.2%
CC1CCC2=C1C[C@H](C(C)(C)O)CC[C@@H]2C (stereo partly drawn)	·	·	-7.7%	·	·
COC(=O)c1c(-c2cccs2)csc1NC(=O)c1cccnc1	28.1%	6.2%	-1.2%	?	16.9µM*
CCOC(=O)N/N=C/c1ccc(Oc2ccccc2)cc1	?	15.5%	?	?	19µM*
Cc1ccc(/C=N\NC(=O)c2cncc(Br)c2)o1	-3.8%	-2.7%	-1.4%	1.9%	-10.5%
COc1ccccc1NC(=O)c1ccc2nsnc2c1	?	?	·	3.98µM*	15.1µM*
O=C(CSc1nnc(-c2cccc(F)c2)o1)N1CCCC1	?	8.1%	·	?	?
CCC(=O)C1=C(c2ccc(F)cc2)N(C(=O)CC)n2c(nnc2C2CCCCC2)S1	·	·	·	·	-2.4%
COc1cc2ncnc(N[C@H](C)c3ccccc3)c2cc1OC	-4.7%	-4.6%	·	-3.5%	-1.0%
CCN=C1S/C(=C\c2cn(CC)c3ccccc23)C(=O)N1CC	0.7%	-2.9%	-12.1%	2.2%	-10.7%
COc1cc(C(=O)Nc2cccc(NC(=O)c3cccs3)c2)cc(OC)c1OC	-6.7%	-3.2%	·	-2.1%	23.9µM*
COc1ccc(CCNc2nc(-c3ccc(O)cc3)cs2)cc1OC	1.9%	5.2%	·	0.1%	16.9µM*
Cc1ccc(S(=O)(=O)Oc2ccc(C)cc2/C=N/N=C2\NC(=O)C(C)S2)cc1 (stereo not drawn)	11.1%	?	-7.8%	?	9.53µM*
COc1ccc(-c2cn(Cc3ccc(C)cc3)nn2)cc1	3.98µM*	?	·	2.82µM*	?
CCOC(=O)C1CCN(C(=O)c2cc3cc4ccc(OC)cc4nc3o2)CC1	0.631µM*	?	·	0.891µM*	?
O=C(Nc1ccccc1F)Nc1ccccc1OC(F)F	-5.0%	0.2%	-7.8%	-3.2%	?
CCCCCc1nnc(NC(=O)Cn2cnc3ccccc3c2=O)s1	-1.2%	-0.9%	-21.2%	1.5%	15.3%
O=C(/C=C/c1ccco1)Nc1cc(Cl)ccc1C(=O)O	2.7%	0.9%	2.8%	-3.7%	19µM*
CC(C)CNC(=O)c1cccc(NC(=O)CSc2ccc(Cl)cc2)c1	-1.3%	-6.7%	-3.2%	-0.7%	?
CC(C)Sc1ncnc2c1oc1ccccc12	3.9%	3.0%	10.3%	17.5%	23.9µM*
Cc1noc(C)c1COc1ccc(C(=O)O)cc1	-5.2%	2.5%	·	-1.6%	0.5%

High-throughput results (PubChem BioAssay)
